Laboratory results taken from PubChem BioAssay (NCI).
This is part of a sample that, as a whole, favours compounds with a hit. Of some 79,000 tested, about 15% had one in any assay. Unmarked numbers belong to inactive results. Active and inactive are the calls of the source. Rule as the data show it: active = growth inhibition above about 70%; inactive = the rest.

Columns and labels:
[1] = NCI Yeast Anticancer Drug Screen. Data for the rad50 strain (AID 155);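 also: 0% = growth of vehicle-only cultures of the same strain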; conditions: S. cerevisiae rad50 strain growth inhibition, active compounds read high
Procedure, shortened: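 Relative growth inhibition (compound vs vehicle) was measured in yeast with a defined repair-gene alteration.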

[2] = NCI Yeast Anticancer Drug Screen. Data for the mec2-1 strain (AID 157); conditions: S. cerevisiae mec2-1 strain, active compounds read high
Procedure, shortened: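 Strain: mec2-1 (DNA repair/cell cycle alteration). Compound exposure, then growth measured; inhibition expressed relative to vehicle.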

[3] = NCI Yeast Anticancer Drug Screen. Data for the sgs1 mgt1 strain (AID 161);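 also: 0% = growth of cultures given vehicle only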; conditions: S. cerevisiae sgs1 mgt1 strain, active compounds read high
Procedure, shortened: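 Mutant yeast exposed to compound; growth scored against vehicle-only wells.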

[4] = NCI Yeast Anticancer Drug Screen. Data for the cln2 rad14 strain (AID 165);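 also: 0% = growth equal to vehicle treated cultures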; conditions: S. cerevisiae cln2 rad14 strain, active compounds read high
Procedure, shortened: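 Compounds are applied to the cln2 rad14 yeast strain, and growth is then compared with that of vehicle-treated cultures to give inhibition.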

[5] = NCI Yeast Anticancer Drug Screen. Data for the bub3 strain (AID 167); conditions: S. cerevisiae bub3 mutant strain, active compounds read high
Procedure, shortened: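 Screening used yeast with an engineered genetic alteration affecting cell cycle control. Compound-exposed cultures were compared with vehicle cultures, and reduced growth was taken as inhibition.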

[6] = NCI Yeast Anticancer Drug Screen. Data for the mlh1 rad18 strain (AID 175); conditions: S. cerevisiae mlh1 rad18 strain growth inhibition, active compounds read high
Procedure, shortened: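 Read-out is yeast growth inhibition, calculated against vehicle-only controls. The compound was applied to a strain engineered with DNA damage repair alterations.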

[7] = at 5.0 µM (retest, dose inferred, filed as 0.5)
[8] = at 50.0 µM (retest, dose inferred, filed as 5.0)

Row | Structure (SMILES) | growth inhibition [1, 7] | growth inhibition [1, 8] | growth inhibition ([1]; at 50.0 µM) | growth inhibition [2, 7] | growth inhibition [2, 8] | growth inhibition ([2]; at 50.0 µM) | growth inhibition [3, 7] | growth inhibition [3, 8] | growth inhibition ([3]; at 50.0 µM) | growth inhibition [4, 7] | growth inhibition [4, 8] | growth inhibition ([4]; at 50.0 µM) | growth inhibition [5, 7] | growth inhibition [5, 8] | growth inhibition ([5]; at 50.0 µM) | growth inhibition [6, 7] | growth inhibition [6, 8] | growth inhibition ([6]; at 50.0 µM)
1 | CCCC[CH2][Sn]([CH2]CCCC)[CH2]CCCC.CCCC[CH2][Sn]([CH2]CCCC)[CH2]CCCC | 78% (active) | 99% (active) | 99.2% (active) | 61% | 100% (active) | 99.5% (active) | 67% | 100% (active) | 99.5% (active) | 8% | 99% (active) | 98.8% (active) | 20% | 100% (active) | 98.8% (active) | 46% | 100% (active) | 99.1% (active)
2 | COc1cc(CC(=O)N2CC2)cc(OC)c1OC | -6% | -1% | 7.85% | 0% | 8% | -3.1% | -6% | 2% | -13.6% | -7% | -3% | 39.4% | -5% | -1% | 13.9% | -2% | -8% | -13.8%
3 | O=C(O)c1cc([N+](=O)[O-])c(Cl)c([N+](=O)[O-])c1Cl | 80% (active) | 99% (active) | 62.8% | 82% (active) | 99% (active) | 42.3% | 20% | 93% (active) | 46.9% | 38% | 100% (active) | 43.1% | 51% | 96% (active) | 64% | 70% (active) | 99% (active) | 49%
4 | CCC(=O)C(CCN1CCC2(CCCc3ccccc32)CC1)(c1ccccc1)c1ccccc1 | -2% | 89% (active) | 98.4% (active) | -5% | 93% (active) | 94.2% (active) | 3% | 93% (active) | 97.8% (active) | -11% | 87% (active) | 87.2% (active) | -2% | 91% (active) | 94.2% (active) | 3% | 92% (active) | 97.3% (active)
5 | CC(NCCN(C)C)C1CC2CCCCN2C1 (stereo unspecified) | -8% | -30% | 3.55% | -8% | -14% | 11.9% | -13% | -28% | 15.7% | -17% | -26% | 41.1% | 3% | 1% | 0.8% | -3% | 19% | 33%
6 | COc1cc2c(c(OC)c1OC)-c1ccc(O)c(=O)cc1C(NC(C)=O)CC2 (stereo unspecified) | 1% | 3% | -26.1% | -1% | -8% | 17.3% | -15% | 16% | -1.4% | -21% | 8% | 45.5% | -7% | 6% | 1.05% | -9% | -2% | 59.6%
7 | Cc1cc(N(CCCl)CCCl)ccc1CN1CCCN(Cc2ccc(N(CCCl)CCCl)cc2C)C1c1cccc(F)c1 | 6% | 97% (active) | 40.8% | -27% | 99% (active) | 18% | 1% | 98% (active) | 80.5% (active) | 2% | 97% (active) | -0.15% | 3% | 98% (active) | 2.15% | 8% | 95% (active) | 76.5% (active)
8 | Nc1c(Br)cc(Br)c2c1C(=O)c1ccccc1C2=O | 5% | -1% | -10.6% | 2% | 0% | -9.45% | 3% | 0% | 11.6% | 0% | 3% | 41.9% | 1% | 4% | 7.65% | 9% | -1% | 4.5%
9 | CCOP(=O)(OCC)/C(C#N)=C/c1cccc(Br)c1 | 19% | 88% (active) | 88.2% (active) | -4% | 90% (active) | 87.2% (active) | 3% | 94% (active) | 85.3% (active) | 24% | 91% (active) | 72.2% (active) | 5% | 92% (active) | 75.2% (active) | -3% | 94% (active) | 85.8% (active)
10 | COC1=C(N2CC2)C(=O)C(OC)=C(N2CC2)C1=O | 95% (active) | 97% (active) | 98.3% (active) | 95% (active) | 98% (active) | 97.8% (active) | 90% (active) | 97% (active) | 98.2% (active) | 91% (active) | 98% (active) | 98.8% (active) | 49% | 98% (active) | 97.1% (active) | 96% (active) | 98% (active) | 97.6% (active)
11 | O=C(Nc1ccccc1)c1cc([N+](=O)[O-])ccc1O | -1% | 98% (active) | 95.7% (active) | 0% | 97% (active) | 92% (active) | 2% | 95% (active) | 62.5% | -2% | 86% (active) | 32.5% | 0% | 96% (active) | 90.5% (active) | 12% | 96% (active) | 97.5% (active)
12 | CC[CH2][Sn]([F])([F])[CH2]CC | 20% | 94% (active) | 83% (active) | 12% | 97% (active) | 87.7% (active) | 11% | 94% (active) | 84.7% (active) | 17% | 91% (active) | 83.5% (active) | 14% | 96% (active) | 81.2% (active) | 13% | 95% (active) | 86.5% (active)
13 | [I][Hg][I].c1ccc(N=P(c2ccccc2)(c2ccccc2)c2ccccc2)cc1 | 99% (active) | 99% (active) | 99.3% (active) | 100% (active) | 100% (active) | 99.6% (active) | 100% (active) | 99% (active) | 99.6% (active) | 99% (active) | 99% (active) | 98.7% (active) | 99% (active) | 99% (active) | 99.3% (active) | 99% (active) | 99% (active) | 99.3% (active)
14 | COc1c(Br)cc(/C=C(/C)[N+](=O)[O-])cc1Br | 23% | 66% | 91.3% (active) | 12% | 57% | 92.5% (active) | 43% | 74% (active) | 31.8% | 29% | 61% | 71.2% (active) | 46% | 79% (active) | 91.8% (active) | 13% | 59% | 82.3% (active)
15 | C(CCC[Te][Te]CCCCCCOC1CCCCO1)CCOC1CCCCO1 (stereo unspecified) | 6% | 39% | 84.5% (active) | 3% | 17% | 48.5% | 7% | 19% | 67.7% | 3% | 29% | 62.4% | 0% | 30% | 68.7% | 2% | 30% | 90% (active)
16 | CC(Cc1ccccc1)N(C)Cc1ccc(-c2ccc(Cl)cc2)o1 (stereo unspecified) | 56% | 100% (active) | 99% (active) | 11% | 100% (active) | 99.7% (active) | 49% | 100% (active) | 33.9% | 38% | 100% (active) | 99.3% (active) | 42% | 100% (active) | 99.2% (active) | 41% | 100% (active) | 99.5% (active)
17 | NC(C(=O)O)c1ccccc1Cl (stereo unspecified) | -161% | -142% | 21% | -51% | -48% | 1.65% | -64% | -57% | -2.5% | -61% | -56% | 73.1% (active) | -68% | -69% | -3.55% | -147% | -106% | 13.9%
